{"source": "the supplement of paper PMC6555819"}
{"system": "PPARg:RXRa IVT, anti-PPARg (NR concentration 270 nM, RXRa partner concentration 90 nM)", "test": "PBM binding z-score (relative to random genomic background probes); higher = stronger binding; sequences stand for … in GC…GCGATTGACAGCGTAGAATGAAGG", "summary_of_the_method": "(§1)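 Ligand-free nuclear receptor dimers were bound for 1 h to custom Agilent 4×180K protein-binding microarrays. Detection used antibodies against each partner (one per run). Binding z-scores rest on regression-normalized fluorescence, with random background probes as the reference.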"}
{"sequence": "CCTTAAGGGTCAAGGTTATAGCACGGGTGGTACG", "PBM binding z-score": 3.94}
{"sequence": "GCGAGCAGGCCATTTGGGTCACTCAATGACGGGC", "PBM binding z-score": 2.03}
{"sequence": "CGAACTAGGTCATCTAGGACAGTGAATACATTGA", "PBM binding z-score": 8.21}
{"sequence": "CCAGACAGGTGAAAGGTACCTCAGTCTGGTACGC", "PBM binding z-score": 1.96}
{"sequence": "GCAGACAGGTAAAACGCAGGTAACTCAGGGTGGC", "PBM binding z-score": -0.804}
{"sequence": "CCTCGCAGGCCAATCTGGGTCACTCAAGGCTTGA", "PBM binding z-score": 4.74}
{"sequence": "GGAACGAGGGCATTCTAGTTGATAGCATGGCGAT", "PBM binding z-score": 2.04}
{"sequence": "CCTACTAGGCCATTCAGAGGTCATTGATCATATG", "PBM binding z-score": 5.01}
{"sequence": "AGAACGACGGCACGCTGAGTTGATAGCAGAGTAG", "PBM binding z-score": -0.737}
{"sequence": "TCTGCTAGGTTAGTTGGTCAGCTAACGAGCTGCC", "PBM binding z-score": 1.5}
{"sequence": "ATCTCTAGGTAACAAGTTCAGTGTAAGAGAGGAC", "PBM binding z-score": 2.96}
{"sequence": "ATCGAAAGGTCGTGAGGTGAGTAGACAGAAAGGC", "PBM binding z-score": 2.39}
{"sequence": "CCTACTGGGCCACGAAAGCTCATTGATTCAGTGA", "PBM binding z-score": 5.08}
{"sequence": "AGAACGAGGGCAATGAGTTGATGGCACGGGTGGC", "PBM binding z-score": 2.88}
{"sequence": "CCTACTGGGCCAAGGTTATTGATCAGTCAAAGCA", "PBM binding z-score": 3.58}
{"sequence": "CCTTACGGGTCAAGGTTTTAGCACGGGTGGTACG", "PBM binding z-score": 3.36}
{"sequence": "TCTTGTAGACCAATAGAGGTTAAGAAAGTGCGCT", "PBM binding z-score": 1.7}
{"sequence": "ACAGACAGGTGAGTGAAGGTAACTTAGCTGGACG", "PBM binding z-score": 0.549}
{"system": "PPARg DBDmut:RXRa IVT, anti-PPARg (DBD mutation: PPARg1 K132A/R137A, NR concentration 270 nM, RXRa partner concentration 90 nM)", "test": "PBM binding z-score (relative to random genomic background probes); higher = stronger binding; sequences stand for … in GC…GCGATTGACAGCGTAGAATGAAGG", "summary_of_the_method": "as §1"}
{"sequence": "TCTCGGAGGACACGATGGTCAGAGCTTTCCAGAG", "PBM binding z-score": -0.797}
{"sequence": "GCTTACGGATCAAAGGTTATAGCATGAATAGAAT", "PBM binding z-score": 0.708}
{"sequence": "CTACCAAGGTGAACAAGGTCGTCGATTACTATTC", "PBM binding z-score": 0.293}
{"sequence": "AATACAGGGTCATCGTAGGCCAGTGTACGCACAG", "PBM binding z-score": 1.31}
{"sequence": "CCTGCTAGGTCATGGTCAGATAATCTACAGTATG", "PBM binding z-score": 0.574}
{"sequence": "CGAACTAGGTCAAAGGTCAAAGTCGAGCCAACCA", "PBM binding z-score": 5.13}
{"sequence": "AATACAGGGTCATTGTAGGCCAGAGTACGCACAG", "PBM binding z-score": 1.99}
{"sequence": "AGAATGAGGTTATACGTAGATCAGGGATGAAAGT", "PBM binding z-score": 1.78}
{"sequence": "ATCGAAAGGTCGAGGTGAGTTTAGAGAAAGGGAA", "PBM binding z-score": 0.969}
{"sequence": "TGAATGAGGTGATAAGATCAGGGAACGTTGCAAA", "PBM binding z-score": 0.612}
{"sequence": "ATCGAAAGGTCGAAGGTTAGTATACCCACCCGAA", "PBM binding z-score": 1.15}
{"sequence": "TCATATAGGTAAAGGGTGAAAGTCGGTGTGGTAA", "PBM binding z-score": 0.928}
{"sequence": "CCTTACGGGTCAAGGTTATAGCGCGGGTGGTACG", "PBM binding z-score": -0.278}
{"sequence": "CATCCAAGGTCAGAGAGGTCAGTGAATGCCGAGT", "PBM binding z-score": 0.635}
{"sequence": "CCTTACGGGGCACTGACAGGTTATAGCATTTGGA", "PBM binding z-score": -0.296}
{"sequence": "TGAATGAGGTTAAAAATCAGGGAACGTGGCGTCG", "PBM binding z-score": 0.361}
{"sequence": "TTACCAAGGTGAAAGGTTGTTGATGCACGCCTTG", "PBM binding z-score": 0.253}
{"sequence": "CCTAGCAGGCCCGGGTCACTCAAGCATTTCGCTT", "PBM binding z-score": -1.26}
{"sequence": "AGTCAAAGTTCACCAGGTAACGTAAGATTCAGCT", "PBM binding z-score": 1.09}
{"sequence": "TCTTGTAGATCAAGCCGGTTAAGAAAGCCTGAGT", "PBM binding z-score": -0.157}
{"sequence": "TCGAGTAGGTTAGGGGCCTTCAGAATGGCGTCGA", "PBM binding z-score": -0.729}
{"sequence": "GCTGGGAGGACAAGGTCAGAGCTTTGTCCGTAGA", "PBM binding z-score": -1.6}
{"sequence": "CCTTAAGGGTCAAGGTTATAGCACGGGTGGTACG", "PBM binding z-score": 0.0433}
{"sequence": "GCGAGCAGGCCATTTGGGTCACTCAATGACGGGC", "PBM binding z-score": -1.33}
{"sequence": "CGAACTAGGTCATCTAGGACAGTGAATACATTGA", "PBM binding z-score": 3.51}
{"sequence": "CCAGACAGGTGAAAGGTACCTCAGTCTGGTACGC", "PBM binding z-score": -0.554}
{"sequence": "GCAGACAGGTAAAACGCAGGTAACTCAGGGTGGC", "PBM binding z-score": -1.23}
{"sequence": "CCTCGCAGGCCAATCTGGGTCACTCAAGGCTTGA", "PBM binding z-score": -0.647}
{"sequence": "GGAACGAGGGCATTCTAGTTGATAGCATGGCGAT", "PBM binding z-score": -0.851}
{"sequence": "CCTACTAGGCCATTCAGAGGTCATTGATCATATG", "PBM binding z-score": 1.66}
{"sequence": "AGAACGACGGCACGCTGAGTTGATAGCAGAGTAG", "PBM binding z-score": -0.755}
{"sequence": "TCTGCTAGGTTAGTTGGTCAGCTAACGAGCTGCC", "PBM binding z-score": -0.266}
{"sequence": "ATCTCTAGGTAACAAGTTCAGTGTAAGAGAGGAC", "PBM binding z-score": 0.813}
{"sequence": "ATCGAAAGGTCGTGAGGTGAGTAGACAGAAAGGC", "PBM binding z-score": 0.658}
{"sequence": "CCTACTGGGCCACGAAAGCTCATTGATTCAGTGA", "PBM binding z-score": 0.172}
{"sequence": "AGAACGAGGGCAATGAGTTGATGGCACGGGTGGC", "PBM binding z-score": 1.3}
{"sequence": "CCTACTGGGCCAAGGTTATTGATCAGTCAAAGCA", "PBM binding z-score": -0.243}
{"sequence": "CCTTACGGGTCAAGGTTTTAGCACGGGTGGTACG", "PBM binding z-score": 0.173}
{"sequence": "TCTTGTAGACCAATAGAGGTTAAGAAAGTGCGCT", "PBM binding z-score": 0.86}
{"sequence": "ACAGACAGGTGAGTGAAGGTAACTTAGCTGGACG", "PBM binding z-score": -0.0823}
{"system": "PPARg DBDmut IVT, anti-PPARg (DBD mutation: PPARg1 K132A/R137A, NR concentration 270 nM)", "test": "PBM binding z-score (relative to random genomic background probes); higher = stronger binding; sequences stand for … in GC…GCGATTGACAGCGTAGAATGAAGG", "summary_of_the_method": "as §1"}
{"sequence": "TCTCGGAGGACACGATGGTCAGAGCTTTCCAGAG", "PBM binding z-score": -0.992}
{"sequence": "GCTTACGGATCAAAGGTTATAGCATGAATAGAAT", "PBM binding z-score": 0.266}
{"sequence": "CTACCAAGGTGAACAAGGTCGTCGATTACTATTC", "PBM binding z-score": -0.426}
{"sequence": "AATACAGGGTCATCGTAGGCCAGTGTACGCACAG", "PBM binding z-score": 0.904}
{"sequence": "CCTGCTAGGTCATGGTCAGATAATCTACAGTATG", "PBM binding z-score": 0.147}
{"sequence": "CGAACTAGGTCAAAGGTCAAAGTCGAGCCAACCA", "PBM binding z-score": 3.23}
{"sequence": "AATACAGGGTCATTGTAGGCCAGAGTACGCACAG", "PBM binding z-score": 0.86}
{"sequence": "AGAATGAGGTTATACGTAGATCAGGGATGAAAGT", "PBM binding z-score": 0.781}
{"sequence": "ATCGAAAGGTCGAGGTGAGTTTAGAGAAAGGGAA", "PBM binding z-score": 0.594}
{"sequence": "TGAATGAGGTGATAAGATCAGGGAACGTTGCAAA", "PBM binding z-score": 0.281}
{"sequence": "ATCGAAAGGTCGAAGGTTAGTATACCCACCCGAA", "PBM binding z-score": 0.865}
{"sequence": "TCATATAGGTAAAGGGTGAAAGTCGGTGTGGTAA", "PBM binding z-score": 1.03}
{"sequence": "CCTTACGGGTCAAGGTTATAGCGCGGGTGGTACG", "PBM binding z-score": 0.175}
{"sequence": "CATCCAAGGTCAGAGAGGTCAGTGAATGCCGAGT", "PBM binding z-score": -0.591}
{"sequence": "CCTTACGGGGCACTGACAGGTTATAGCATTTGGA", "PBM binding z-score": -0.753}
{"sequence": "TGAATGAGGTTAAAAATCAGGGAACGTGGCGTCG", "PBM binding z-score": 0.195}
{"sequence": "TTACCAAGGTGAAAGGTTGTTGATGCACGCCTTG", "PBM binding z-score": 0.316}
{"sequence": "CCTAGCAGGCCCGGGTCACTCAAGCATTTCGCTT", "PBM binding z-score": -1.82}
{"sequence": "AGTCAAAGTTCACCAGGTAACGTAAGATTCAGCT", "PBM binding z-score": 1.39}
{"sequence": "TCTTGTAGATCAAGCCGGTTAAGAAAGCCTGAGT", "PBM binding z-score": -0.013}
{"sequence": "TCGAGTAGGTTAGGGGCCTTCAGAATGGCGTCGA", "PBM binding z-score": -0.939}
{"sequence": "GCTGGGAGGACAAGGTCAGAGCTTTGTCCGTAGA", "PBM binding z-score": -1.38}
{"sequence": "CCTTAAGGGTCAAGGTTATAGCACGGGTGGTACG", "PBM binding z-score": 0.353}
{"sequence": "GCGAGCAGGCCATTTGGGTCACTCAATGACGGGC", "PBM binding z-score": -0.968}
{"sequence": "CGAACTAGGTCATCTAGGACAGTGAATACATTGA", "PBM binding z-score": 1.83}
{"sequence": "CCAGACAGGTGAAAGGTACCTCAGTCTGGTACGC", "PBM binding z-score": -0.542}
{"sequence": "GCAGACAGGTAAAACGCAGGTAACTCAGGGTGGC", "PBM binding z-score": -0.839}
{"sequence": "CCTCGCAGGCCAATCTGGGTCACTCAAGGCTTGA", "PBM binding z-score": -1.36}
{"sequence": "GGAACGAGGGCATTCTAGTTGATAGCATGGCGAT", "PBM binding z-score": -0.214}
{"sequence": "CCTACTAGGCCATTCAGAGGTCATTGATCATATG", "PBM binding z-score": 0.481}
{"sequence": "AGAACGACGGCACGCTGAGTTGATAGCAGAGTAG", "PBM binding z-score": -1.05}
{"sequence": "TCTGCTAGGTTAGTTGGTCAGCTAACGAGCTGCC", "PBM binding z-score": -0.918}
{"sequence": "ATCTCTAGGTAACAAGTTCAGTGTAAGAGAGGAC", "PBM binding z-score": 1.82}
{"sequence": "ATCGAAAGGTCGTGAGGTGAGTAGACAGAAAGGC", "PBM binding z-score": 0.706}
{"sequence": "CCTACTGGGCCACGAAAGCTCATTGATTCAGTGA", "PBM binding z-score": 0.266}
{"sequence": "AGAACGAGGGCAATGAGTTGATGGCACGGGTGGC", "PBM binding z-score": -0.157}
{"sequence": "CCTACTGGGCCAAGGTTATTGATCAGTCAAAGCA", "PBM binding z-score": -0.723}
{"sequence": "CCTTACGGGTCAAGGTTTTAGCACGGGTGGTACG", "PBM binding z-score": -0.72}
{"sequence": "TCTTGTAGACCAATAGAGGTTAAGAAAGTGCGCT", "PBM binding z-score": 0.346}
{"sequence": "ACAGACAGGTGAGTGAAGGTAACTTAGCTGGACG", "PBM binding z-score": -0.397}
